Records with an inconclusive call do not appear. Calls of active or inactive are those of the source. The call rests on the fitted dose curve; in most records, active means well fitted inhibition curve with a large enough effect; inconclusive means small, poorly fitted or top-dose-only effect; inactive means flat fitted curve, though single readings scatter.
What was measured:
Test in all cases: qHTS profiling for inhibitors of Plasmodium falciparum proliferation (AID 504749); further: nearly all actives have a fitted effect of over 60% in size
Details in all cases: P. falciparum in erythrocytes, SYBR Green DNA, 72 h; series mostly up to 28.7 µM
CP266 = tested on: CP266
Outline: (§1)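 Each compound contacts P. falciparum-infected red blood cells for 72 h at 37 C; lysis buffer (Tris, EDTA, saponin, Triton X, SYBR Green I) is added and fluorescence measured next morning; values normalized to controls.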

CP268 = tested on: CP268
Outline: as §1

CP269 = tested on: CP269
Outline: as §1

CP286 = tested on: CP286
Outline: as §1

CP291 = tested on: CP291
Outline: as §1

CP297 = tested on: CP297
Outline: as §1

CP305 = tested on: CP305
Outline: as §1

CP315 = tested on: CP315
Outline: as §1

CP325 = tested on: CP325
Outline: as §1

CP329 = tested on: CP329
Outline: as §1

Measured: Potency

C[C@@H](N)C(=O)O
inactive: all assays above

O=c1[nH]cnc2nc[nH]c12
inactive: all assays above

Cc1cc(NC(=O)C2=C(O)c3ccccc3S(=O)(=O)N2C)no1
inactive: all assays above

CCCCCC(N)=O
inactive: all assays above

Nc1ncnc(Nc2ccccc2)n1
inactive: all assays above

CC(=O)N[C@@H](Cc1ccc(O)cc1)C(=O)O
inactive: all assays above

O=C(O)COC(=O)Cc1ccccc1Nc1c(Cl)cccc1Cl
inactive: all assays above

CCN(CC)CC1CCCCN1CC(=O)N1c2ccccc2C(=O)Nc2cccnc21 (stereo not given)
inactive: all assays above

Cc1c(I)c(=O)n(-c2ccccc2)n1C
inactive: all assays above

CCOc1ccc(C(=O)OCCN(CC)CC)cc1
inactive: all assays above

O=C(O)Cn1c(C(=O)Nc2nc(-c3ccccc3Cl)cs2)cc2ccccc21
inactive: all assays above

O=C(O)Cc1cn(-c2ccccc2)nc1-c1ccc(Cl)cc1
inactive: all assays above

O=C1c2ccccc2S(=O)(=O)N1CCCCN1CCN(c2ncccn2)CC1
inactive: all assays above

CN(C(=O)c1c(O)c2ccccc2n(C)c1=O)c1ccccc1
inactive: all assays above

NC(=O)NS(=O)(=O)c1ccc(N)cc1
inactive: all assays above

CC(C(=O)O)c1ccc2c(c1)Cc1cccnc1O2 (stereo not given)
inactive: all assays above

CC(=O)NS(=O)(=O)c1ccc(N)cc1
inactive: all assays above

C[N+](C)(C)CC[N+]1(C)Cc2c(Cl)c(Cl)c(Cl)c(Cl)c2C1
inactive: all assays above

Cn1c(=O)c2c(ncn2CCO)n(C)c1=O
inactive: all assays above

CCCCCCCCCCCCCCCCC(C(=O)O)C(O)(CC(=O)O)C(=O)O (stereo not given)
inactive: all assays above

COc1ccc(O)cc1
inactive: all assays above

Cc1ccc(C(C)C)c(O)c1
inactive: all assays above

Nc1ccncc1N
inactive: all assays above

CC(=O)SC[C@@H](Cc1ccccc1)C(=O)NCC(=O)OCc1ccccc1
inactive: all assays above

CC(=O)Oc1cccc(C)c1
inactive: all assays above

Source: PubChem BioAssay (NCATS)
